# About 8,600 (12%) of roughly 69,000 compounds showed an effect of 50% or more. What follows is part of a selection rich in strong results, with near analogues and random picks from the rest.
# Tested on: Plasmodium berghei
# Experiment: Screen against P. berghei liver stage (PbLuc), transformed with Luciferase, at 10uM
# Assay type: functional, HepG2
# Conditions: tested at 10 uM
row,Structure (SMILES),INHIBITION [%]
1,CNC1CCC2(CC1)CNC(=O)c1cc(C)ccc1O2 (configuration not stated),-16.5
2,NC(=O)CCC1CCCN(c2ccc3ccc(F)cc3n2)C1 (configuration not stated),-65.4
3,Cc1ccc(OCC(C)NS(=O)(=O)Cc2ccon2)cc1 (configuration not stated),48.5
4,CCCn1cc(-c2ccnc(NC3CCc4ccccc4C3)n2)c(C)n1 (configuration not stated),89.6
5,CC1CNC(=O)CCN1Cc1cc(O)c2cccc(F)c2n1 (configuration not stated),51.2
6,Cc1noc(C(C)N2CCN(CCOCC(F)(F)F)CC2)n1 (configuration not stated),12.85
7,Cc1nc(=O)c2ccccc2n1C1=CCN(CC(=O)NC(C)C)CC1,23.9
8,CN(C)CCC1CCN(Cc2ccn(C)c(=O)c2)CC1,-8.11
9,Cc1ccc(-c2nc(CSCCC(=O)NC(N)=O)co2)c(C)c1,87.4
10,COc1ccc(C)c(NC(=O)NCc2ncnn2C)c1,51.1
11,CSc1ccc(NC(=O)NCC2CCCO2)cc1F (configuration not stated),-81.9
12,O=C1NC(c2ccccc2)=N[C@@]12CC[C@@H]1CN(CC3CC3)C[C@@H]12,44.2
13,Cc1nnc(N2CCCC3(CN(Cc4ccncc4)CCO3)C2)o1 (configuration not stated),10.1
14,COCCC(Cc1cccc(Br)c1)C(=O)O (configuration not stated),9
15,Cc1ccc(CN2C[C@@H](OCc3csc(C)n3)[C@H]3COC[C@H]32)s1,-14.4
16,O=C1CCCN1Cc1nnc2n1CCCN(C(=O)c1ccc[nH]1)C2,53
17,CC(C)[C@H]1CN(C(=O)CO)C[C@@H]1N(C)C,14
18,COc1coc(C(=O)Nc2ccncc2)cc1=O,14.3
19,O=C(NC1(c2nnn(CCO)n2)CCCC1)c1ccccc1,-16.2
20,O=C(CC[C@@H]1CCCN2CCCC[C@H]12)NCCc1cc(O)ncn1,26.8
21,Cc1ccc(N2CCC3(CCC(=O)N3Cc3ccncc3)CC2)nn1,3.17
22,Cc1cc2c(N3CCC(N(C)Cc4cnn(C)c4)CC3)ncnc2s1,75.7
23,Cn1ccnc1-c1nccn1-c1cccc(CN2CCCC2)c1,39.9
24,Cc1cccc(NC(=O)N2CCCn3cnc(CN4CCCC4)c3C2)c1,15.1
25,CCn1cc(-c2cncn2CCc2ccc3c(c2)OCCO3)cn1,16.5
26,Cc1cnc(CN(C)C2CCCN(Cc3noc(C4CC4)n3)C2)cn1 (configuration not stated),10

row,Structure (SMILES),INHIBITION [%]
1,CN1CCC2(Cc3ccccc3CN(C(=O)CCN)C2)C1 (configuration not stated),40
2,CCOCCCC(=O)Nc1cc(C(N)=O)ccc1N1CCCCC1,72.1
3,Cc1cc2c(cc1NC(=O)NCC(C)C)OCO2,28.5
4,CCS(=O)(=O)N1C[C@H]2CN(Cc3ccc(OC)cc3)C(=O)[C@H]2C1,-12.2
5,Cc1noc([C@@H]2CC[C@@H]3[C@@H](CCN3S(C)(=O)=O)O2)n1,-10.3
6,Cc1ccccc1Cc1nc(CSc2nnc(N)n2C2CC2)no1,67.8
7,Cc1cc(-c2cnc(NC3CC3)nc2-c2ccoc2)on1,3.91
8,CN1CCN(C[C@@H]2CN(C(=O)CC3CCCCC3)C[C@@H]2CO)CC1,6.65
9,CCCNC(=O)c1cc2c(s1)CCN2C(=O)c1ccccc1,-27
10,CC(=O)NS(=O)(=O)c1ccc(F)cc1C(F)(F)F,35
11,CNC(=O)[C@@H](CC(C)C)N1CCC[C@H]1C(=O)N(C)Cc1cccnc1,45.1
12,Cc1cnn(CCC(=O)N2CCCC(c3nc(C)c(C)s3)C2)c1 (configuration not stated),-7.35
13,N#Cc1ccc(N2CC3(CCN(c4nccs4)C3)C2)nc1,37.9
14,O=C(NCCn1ccnc1-c1cc2n(n1)CCNC2)c1ccncc1,62.4
15,Cn1ncc2c1NC(=O)CC2c1ccc(F)cc1 (configuration not stated),3.46
16,Cc1cnc(NCc2ccncc2)nc1-c1cnn(C)c1,2.15
17,CC(C)(C)CC(=O)NCC(=O)Nc1ccn(Cc2ccccc2)n1,21.6
18,CCc1cc(NC(=O)c2cccc(OCC(F)(F)F)n2)[nH]n1,-20.8
19,CCC(C)(CNC(=O)c1ccon1)NC(=O)c1ccon1 (configuration not stated),-13.7
20,Fc1cccc(C(NCc2ncc[nH]2)c2ccccc2)c1 (configuration not stated),78.2
21,CCOC(=O)c1cnn(-c2cc(Oc3ccccc3)ncn2)c1N,-10.9
22,CN(C)c1ncnc2c1CCN(Cc1nccs1)CC2,-12.1
23,Cc1c(C(C)NCc2cnn(C)c2)cnn1-c1ccccc1 (configuration not stated),43
24,Cc1ncncc1C(=O)N1CCCN(Cc2nccn2C(C)C)CC1,-49.5
25,CCCC(NC(=O)c1cc(C)ccc1C)c1nnn[nH]1 (configuration not stated),16.6
26,Cc1cn2c(n1)C(CNCc1cnn3ccccc13)CCC2 (configuration not stated),50.1

row,Structure (SMILES),INHIBITION [%]
1,CCSc1nsc(NC(=O)COc2ccc3c(c2)OCO3)n1,49.4
2,O=C(CCNc1ccccc1)NC1CCN(C(=O)C2CCCCC2)CC1,27.6
3,Cc1ncc2c(n1)C1(CCN(C(=O)C3CC3)CC1)OCC2,7.15
4,O=S(=O)(NCC1(c2cccs2)CCCC1)c1cccnc1,-43.5
5,CC(C)Cc1cn(C2CCN(C(C)CC3CC3)CC2)nn1 (configuration not stated),-129
6,Cc1cc(C)cc(NC(=O)CC2CN(Cc3ccccc3)CCO2)c1 (configuration not stated),-10.9
7,OC[C@H]1CN(C2Cc3ccccc3C2)C[C@H]1CN1CCC(O)CC1,29.4
8,COc1cccc(N2CCN(Cc3cccc(CCN)c3)CC2=O)c1,35.1
9,Cc1nnc(N2CC[C@H]3C[C@H](C(=O)N(C)C)O[C@@H]3C2)s1,88.2
10,CCCS(=O)(=O)NCC(C)c1ccc(F)c(F)c1 (configuration not stated),10
11,COc1ccc2c(c1)NC(=O)C2OC(=O)Cc1ccccc1C (configuration not stated),58.5
12,CCN(Cc1nonc1C)C(=O)Cn1nc(C(F)(F)F)cc1C,44.35
13,O=C(NCc1cc[nH]n1)NCC(O)c1ccccc1F (configuration not stated),7.12
14,O=C1CC(c2ccc(C(=O)O)cc2)c2c(sc3c2CCCC3)N1 (configuration not stated),89.3
15,Cc1cc(C(=O)N2CCCC3(COCCN(CCN(C)C)C3)C2)no1 (configuration not stated),56.1
16,O=C(c1ccncc1)N1CCN(Cc2cccnc2)c2ncccc2C1,7.53
17,CC(C)(C)n1cc(C2=CCN(CCc3ccccn3)CC2)cn1,18.7
18,CN1CCN(Cc2cccnc2)C(=O)C12CCN(CC1CCOC1)CC2 (configuration not stated),29.4
19,c1cc(NCc2ccncc2)nc(C2CCCN2)c1 (configuration not stated),14
20,Cn1cc(C(=O)N2C[C@H]3CC(Oc4ccccc4)C[C@H]3C2)cn1 (some centres not stated),3.92
21,CN(C)C(=O)CC1CC2(CCN(CC3CC3)CC2)c2cc(F)ccc21 (configuration not stated),35.3
22,CCNC(=O)Cc1ccc(NC(=O)NC(CC)c2ccncc2)cc1 (configuration not stated),4.15
23,c1cnn(CC2CCCCN2c2ncnc3sccc23)c1 (configuration not stated),18.2
24,Cc1nc(-c2cc(C(=O)N3CCN(C)CC3)c3ccccn23)cn1C,52.3
25,Fc1cnc(N2CC[C@@H]3O[C@H](COCc4ccccn4)CC[C@@H]32)nc1,-21.7
26,Cc1nc(C2CCCN2CC(=O)Nc2c(C)n[nH]c2C)no1 (configuration not stated),27.8

row,Structure (SMILES),INHIBITION [%]
1,COCC(=O)N(C)Cc1nc(N(C)C)ncc1-c1ccncc1,-3.53
2,CNC(=O)C1(c2cnccn2)CCCN1C(=O)c1c(F)cccc1F (configuration not stated),34
3,COCCc1nnc(NC(=O)CSCc2ccccc2)o1,2.84
4,COc1cc(C(=O)NS(=O)(=O)c2cccc(C#N)c2)ccc1C,14.4
5,CN1CC(=O)N(c2cnn(C)c2)CC12CCN(Cc1ccccc1)C2 (configuration not stated),21.8
6,N#CCCN(Cc1ccccn1)C(=O)Nc1cccc(F)c1,-27.6
7,CC(C)N1CCO[C@@H]2CN(S(=O)(=O)c3cccs3)CC[C@@H]2C1,42.4
8,Cc1noc(C)c1C(=O)N1CCCN(Cc2cscn2)CC1,9.64
9,Cc1ccc(C(=O)N(C)CCCc2cnn(C)c2)cc1N1CCNC1=O,58.8
10,CSc1ccc(S(=O)(=O)NC2CNC(=O)C2)cc1 (configuration not stated),42.1
11,CNS(=O)(=O)c1ccc(CNC(=O)Nc2cn[nH]c2)cc1,50.3
12,CC(C(=O)N1CCC(Cc2ccc(F)cc2)CC1)n1ccnc1 (configuration not stated),32.8
13,CC(Cn1cccn1)NCC(=O)NC1CCOCC1 (configuration not stated),5.2
14,CCOC(=O)CCNC(=O)c1nc(OCC)ccc1Cl,6.285
15,CCNC(=O)NC(=O)CSC(C)c1ccccc1F (configuration not stated),-32.3
16,CC(C)C(=O)N1CC2(CCN(CC(C)(C)C)CC2)C1,1.34
17,Cn1cc(CN2CCC3(CC2)COC(COc2ccccn2)C3)cn1 (configuration not stated),30.3
18,CC(C)CC(C)N(C)C(=O)c1nc(S(C)(=O)=O)n2ccccc12 (configuration not stated),1.8
19,CCN1CCN(C(=O)CCn2cccc2)CC1,2.69
20,Cc1ccc2cc(C3(O)CCN(C(=O)CN4CCCC4)CC3)ccc2n1,-9.67
21,Cc1ncccc1NC(=O)[C@@H]1C[C@@H]2CCN(Cc3cccs3)C[C@H]2O1,8.93
22,Cn1ccnc1CN1CC[C@@H](NS(C)(=O)=O)[C@@H]1Cc1cccnc1,13.6
23,CCc1cc(N2CCC(n3cc(C(=O)NC4CC4)nn3)CC2)ncn1,89.3
24,CNC(=O)C1Cn2ccnc2C2(CCN(Cc3cccs3)CC2)O1 (configuration not stated),46.2

# From ChEMBL document CHEMBL4513216, “Probing the Open Global Health Chemical Diversity Library for Multistage-Active Starting Points for Next-Generation Antimalarials” (ACS Infect Dis, 2020)
